SMILES strings stand for the structures. This is part of a sample that, as a whole, favours compounds with a hit. Of some 83,000 tested, about 20% had one in any assay.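 Interpretation: 100, growth as untreated; towards 0, rising growth inhibition; 0, no net growth; 0 to -100, cell death. Compounds scoring below 10 were considered active.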 Unmarked numbers belong to inactive results. The source made the active and inactive calls.

Holding throughout (assay): NCI-60 one-dose screen, 48 h (100 = growth as untreated, 0 = no growth, -100 = all killed)
One assay concerns SK-MEL-2 melanoma. Conditions: 10 µM unless noted.
A further assay has as its system EKVX NSCLC. Conditions: 10 µM unless noted.
A further assay relates to ACHN renal. Conditions: 10 µM unless noted.
The next assay has as its system CAKI-1 renal. Conditions: 10 µM.
Another assay has as its system A498 renal. Conditions: 10 µM unless noted.
A further assay has as its system CCRF-CEM leukemia. Conditions: 10 µM unless noted.
The subject of the next assay is MOLT-4 leukemia. Conditions: 10 µM unless noted.
A further assay relates to SR leukemia. Conditions: 10 µM unless noted.
The test system of another assay is RPMI-8226 leukemia. Conditions: 10 µM unless noted.
Another assay relates to OVCAR-8 ovarian. Conditions: 10 µM unless noted.
Another assay relates to OVCAR-5 ovarian. Conditions: 10 µM unless noted.
The subject of another assay is OVCAR-4 ovarian. Conditions: 10 µM unless noted.
A further assay has as its system SK-OV-3 ovarian. Conditions: 10 µM unless noted.
The subject of another assay is IGROV1 ovarian. Conditions: 10 µM unless noted.
A further assay relates to OVCAR-3 ovarian. Conditions: 10 µM unless noted.
In another assay the test system is NCI/ADR-RES ovarian. Conditions: 10 µM unless noted.
In another assay the test system is UO-31 renal. Conditions: 10 µM unless noted.
The next assay deals with TK-10 renal. Conditions: 10 µM unless noted.
The next assay deals with HS 578T breast. Conditions: 10 µM unless noted.

Turning to `COc1ccc(-c2nn(-c3ccc(NC(=O)c4cc(C(F)(F)F)cc(C(F)(F)F)c4)cc3)cc2-c2ccncc2)cc1Cl`, the growth in the assay on SK-MEL-2 melanoma is 89.9%; in the assay on EKVX NSCLC, 70.3%; in the assay with ACHN renal, 61.9%; with CAKI-1 renal, 41.2%; in the assay on A498 renal, 45.8%; in the assay with CCRF-CEM leukemia, 59%. Further, the growth with MOLT-4 leukemia was 62.2%; in the assay with SR leukemia, 73.6%; in the assay with RPMI-8226 leukemia it was 10.7%; in the assay with OVCAR-8 ovarian, 68.2%; in the assay with OVCAR-5 ovarian, 64%; with OVCAR-4 ovarian, 90.5%. For the same compound, the growth was 78.4% in the assay on SK-OV-3 ovarian, 74.7% in the assay with IGROV1 ovarian, 60.1% in the assay with OVCAR-3 ovarian and 63.5% in the assay on NCI/ADR-RES ovarian.
For the compound `CC(=O)c1cc2c(N)c(C(=O)Nc3cccc(Cl)c3)sc2nc1C`, the growth is 39% in the assay with SK-MEL-2 melanoma; 76.5% in the assay with EKVX NSCLC; 78.7% in the assay with UO-31 renal; 90.4% with TK-10 renal; 93% in the assay on ACHN renal; 37.4% in the assay with A498 renal. Moreover, the growth is 92.8% with CCRF-CEM leukemia; 73.4% with MOLT-4 leukemia; 66.1% in the assay on SR leukemia; 76.7% with RPMI-8226 leukemia; 83.5% in the assay on OVCAR-8 ovarian; 113% in the assay with OVCAR-5 ovarian. In addition, the growth in the assay with OVCAR-4 ovarian was 84.3%; in the assay on SK-OV-3 ovarian, 51.3%; with IGROV1 ovarian it was 92.3%; with OVCAR-3 ovarian it was 92.8%; with HS 578T breast, 83.2%; in the assay with NCI/ADR-RES ovarian it was 79.5%.
In the case of `O=[N+]([O-])c1ccc(NS(=O)(=O)c2cc(Cl)ccc2Cl)c2ccccc12`, the growth in the assay with SK-MEL-2 melanoma was 18.7%; in the assay with EKVX NSCLC it was 50.9%; with UO-31 renal, 43%; in the assay on TK-10 renal, 75.8%; in the assay with ACHN renal, 78.9%; in the assay with A498 renal, 23.9%. The growth in the assay on CCRF-CEM leukemia was 29.1%; in the assay with MOLT-4 leukemia it was 46.8%; with SR leukemia, 60.1%; in the assay on RPMI-8226 leukemia, 14.1%; in the assay on OVCAR-8 ovarian it was 79.5%; in the assay with OVCAR-5 ovarian, 89.1%. The growth is 54% with OVCAR-4 ovarian; 82.3% with IGROV1 ovarian; 33.7% in the assay on OVCAR-3 ovarian; 54.3% in the assay on HS 578T breast; 59.3% in the assay on NCI/ADR-RES ovarian.
As for `COc1cc2nc(C(=O)N3CCCCC3)cc(Nc3ccccc3)c2cc1OC`, the growth with SK-MEL-2 melanoma was 99.5%; with EKVX NSCLC it was 97.3%; in the assay on UO-31 renal, 82.4%; with TK-10 renal, 98.6%; with ACHN renal it was 96.4%; in the assay on A498 renal it was 91%. The growth in the assay with CCRF-CEM leukemia was 101%; in the assay on MOLT-4 leukemia, 97.3%; in the assay with SR leukemia, 81.7%; with RPMI-8226 leukemia, 87.6%; in the assay with OVCAR-8 ovarian, 98.3%; in the assay with OVCAR-5 ovarian, 109%. Moreover, the growth with OVCAR-4 ovarian was 100%; in the assay with IGROV1 ovarian, 98.3%; with OVCAR-3 ovarian it was 93.9%; in the assay on HS 578T breast it was 95%; in the assay on NCI/ADR-RES ovarian, 95.4%.
For the compound `COc1ccc(-c2cc(-c3nnc(SC/C(=N\O)c4ccccc4)n3-c3ccccc3)c3ccccc3n2)cc1`, the growth with SK-MEL-2 melanoma is 95.2%; in the assay on EKVX NSCLC, 103%; with UO-31 renal, 75.3%; in the assay with TK-10 renal, 123%; in the assay on ACHN renal, 106%; in the assay with A498 renal, 109%. The growth in the assay with CCRF-CEM leukemia is 103%; with MOLT-4 leukemia, 98.4%; in the assay on SR leukemia, 86.8%; in the assay on RPMI-8226 leukemia, 97.9%; with OVCAR-8 ovarian, 98.7%; in the assay on OVCAR-5 ovarian, 119%. Further, the growth in the assay with OVCAR-4 ovarian was 113%; with SK-OV-3 ovarian it was 79.4%; in the assay on IGROV1 ovarian it was 105%; in the assay on OVCAR-3 ovarian, 107%; in the assay with HS 578T breast it was 98.4%.
Turning to `COc1cc(Br)c(-c2nc(-c3ccccc3)c(-c3ccccc3)n2Cc2ccccc2)cc1OC`, the growth in the assay on SK-MEL-2 melanoma was 44.8%; in the assay with EKVX NSCLC it was 47.9%; with UO-31 renal, 30.4%; in the assay with TK-10 renal, 62.3%; with A498 renal it was 73.8%; in the assay on CCRF-CEM leukemia, 54.3%. The growth in the assay on MOLT-4 leukemia was 23.4%; in the assay with SR leukemia it was 47.3%; in the assay on RPMI-8226 leukemia, 40.8%; in the assay with OVCAR-8 ovarian, 55%; in the assay with OVCAR-5 ovarian, 77.1%; in the assay on OVCAR-4 ovarian it was 48.6%. The growth is 39.5% with SK-OV-3 ovarian; 49.4% in the assay with IGROV1 ovarian; 68.6% in the assay on OVCAR-3 ovarian; 88.7% in the assay with HS 578T breast; 48.9% in the assay on NCI/ADR-RES ovarian.
Consider `O=c1nc(N2CCOCC2)oc2c(-c3cccc4ccccc34)cccc12`, for which the growth was 100% in the assay on SK-MEL-2 melanoma; 81.1% with EKVX NSCLC; 53.4% with UO-31 renal; 81.6% in the assay with ACHN renal; 8.01% (active) with A498 renal; 91.5% in the assay with CCRF-CEM leukemia. Moreover, the growth in the assay on MOLT-4 leukemia was 93.1%; in the assay with SR leukemia it was 72.9%; in the assay with RPMI-8226 leukemia, 96.1%; with OVCAR-8 ovarian, 85.2%; with OVCAR-5 ovarian it was 89.2%; with OVCAR-4 ovarian, 97.1%. The growth was 90% in the assay on SK-OV-3 ovarian; 75.4% in the assay with IGROV1 ovarian; 85.8% in the assay on OVCAR-3 ovarian; 83.8% with HS 578T breast; 83.7% in the assay with NCI/ADR-RES ovarian.
As for `COc1cc(CN(c2ccc(Cl)cc2)C2OC(=O)c3ccccc32)cc(OC)c1OC` (configuration not stated), the growth in the assay on SK-MEL-2 melanoma is 41.6%; in the assay on EKVX NSCLC, 59.9%; with UO-31 renal, 72.4%; in the assay with ACHN renal it was 85.7%; in the assay on CAKI-1 renal, 69.1%; in the assay on A498 renal, 40%. The growth was 65.7% with CCRF-CEM leukemia; 35.4% with MOLT-4 leukemia; 32.1% in the assay with SR leukemia; 70.9% in the assay on RPMI-8226 leukemia; 74.8% with OVCAR-8 ovarian; 63.5% with OVCAR-5 ovarian. In addition, the growth was 74.7% in the assay on OVCAR-4 ovarian; 62.7% in the assay with SK-OV-3 ovarian; 63.9% in the assay with IGROV1 ovarian; 48.8% in the assay on OVCAR-3 ovarian; 59.6% in the assay on HS 578T breast; 55.9% in the assay on NCI/ADR-RES ovarian.

Source of the values: PubChem BioAssay (NCI).
